# A selection: hits, their analogues and other compounds. The true share with any hit is near 3.5%.
# M1 PAM: human M1 muscarinic receptor positive allosteric modulators, primary screen, CHO-K1 cells, Fluo-8 calcium fluorescence, 1536-well | 360,000 compounds, 0.088% hits | CHO-K1 hM1, ACh EC20; 0% = ACh EC20, 100% = maximal ACh | activation, % at 3 µM | Muscarinic acetylcholine receptor M1 (Homo sapiens), P11229; in the data active = activation above about 19%, passing the limit was not always enough
# Target sequence (P11229 whole entry, looked up): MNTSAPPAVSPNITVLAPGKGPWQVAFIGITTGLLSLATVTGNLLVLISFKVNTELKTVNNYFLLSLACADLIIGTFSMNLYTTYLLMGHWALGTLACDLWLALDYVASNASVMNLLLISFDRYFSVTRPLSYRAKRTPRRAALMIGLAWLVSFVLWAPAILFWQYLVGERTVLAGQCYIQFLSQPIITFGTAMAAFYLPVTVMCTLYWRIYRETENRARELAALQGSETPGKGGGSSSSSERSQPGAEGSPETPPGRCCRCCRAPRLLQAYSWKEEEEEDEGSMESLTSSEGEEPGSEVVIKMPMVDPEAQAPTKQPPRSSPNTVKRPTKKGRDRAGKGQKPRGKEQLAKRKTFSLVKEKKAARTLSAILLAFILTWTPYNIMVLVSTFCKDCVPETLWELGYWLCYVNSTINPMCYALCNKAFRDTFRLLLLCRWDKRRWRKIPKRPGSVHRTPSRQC
# SKN-1 inh: suppressors of acrylamide-induced Pgst-4::GFP reporter in worms, primary screen, SKN-1 inhibitor project, whole organism, uHTS, GFP/RFP fluorescence ratio, strain VP596; C. elegans VP596 Pgst-4::GFP/RFP ratio, 24 h; AID 624304, 2012; 360,000 compounds, 0.49% hits; inhibition, % at 21.8 µM;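 active = interference check ratio from 0.5 to 1.5 plus GFP to RFP signal ratio inhibition reaching or exceeding a fixed threshold, cut at about 30% in these data, passing the limit was not always enough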
# ATG4B inhibitor: ATG4B protease inhibitors, primary screen, biochemical, fluorescence, uHTS; Cysteine protease ATG4B (Homo sapiens), Q9Y4P1; ATG4B cleavage of LC3-PLA2, NBD-HPC fluorescence, 1 h; inhibition, % at 8.33 µM; 340,000 compounds, 0.51% hits; in the data active = inhibition above about 40%
# CHRM1 agonist: human M1 muscarinic receptor agonists, primary screen, Fluo-8 calcium fluorescence, CHO-K1 cells, HTS | Muscarinic acetylcholine receptor M1 (Homo sapiens), P11229 | CHO-K1 hM1, agonist mode; 0% DMSO, 100% acetylcholine EC100 | activation, % at 3 µM | 360,000 compounds, 0.33% hits;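 active = activation above the run's mean compound activation plus 3 SD, cut at about 16% in these data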;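 also: peak over basal fluorescence ratio within a 140 s kinetic read after compound addition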
# Myeloid diff 2: induction of myeloid progenitor differentiation, primary screen, cell-based, flow cytometry, MLPCN library; ER-HoxA9 myeloid progenitors, lysozyme-GFP differentiation; calls only at 10 µM; 360,000 compounds, 1% hits;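 active = normalized GFP-positive differentiation at or above the plate's own cutoff, the solvent-only control mean plus 3 SD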;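 also: cells exposed to compound for four days before flow analysis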
# CHRM1 antagonist: human M1 muscarinic receptor antagonists, primary screen, CHO-K1 cells, Fluo-8 calcium fluorescence, 1536-well. 360,000 compounds, 1.3% hits. CHO-K1 hM1, ACh EC80 antagonist. AID 588852, 2011. inhibition, % at 3 µM;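 active = percent inhibition above its own plate's cutoff, namely the mean of that plate's compound wells plus 3 SD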;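 also: peak over basal fluorescence ratio during 140 s after agonist addition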
# Numbers stand for hits; . = inactive; ? = inconclusive; / = not tested or not shown; + = active, no number; ! = a repeat was not active.
SMILES,M1 PAM,SKN-1 inh,ATG4B inhibitor,CHRM1 agonist,Myeloid diff 2,CHRM1 antagonist
Cc1ncc([N+](=O)[O-])n1CC(=O)Nc1ccc2c(c1)OCO2,.,.,.,.,.,.
CCOC(=O)c1c(C)oc2c1c(C=NCCC(=O)O)c(O)c1ccccc12,.,37,.,.,.,.
Cc1ccc(SCCNC(=O)/C=C/c2ccc(Cl)cc2)cc1,.,.,.,.,.,.
CNS(=O)(=O)c1ccc(C(=O)NCC(=O)NCCC(c2ccccc2)c2ccccc2)cc1,.,.,.,.,.,.
Cc1cccc(C)c1C(=NCCCN(C)C)c1ccccc1,.,.,.,.,.,79
COc1cccc(NC(=O)NNC(=O)c2ccc3c(c2)NC(=O)C(C)(C)O3)c1,.,40,.,.,.,.
Cc1cccc(N2CCN(C(=O)CCC(=O)N3CC(C)Oc4ccc(C)cc43)CC2C)c1 (stereo not given),.,.,.,.,.,.
CCCN1CCN(CCCNC(=O)c2cc3c(=O)[nH]c4ccccc4c3s2)CC1,.,.,.,21,.,.
COc1ccc(CN(CCN(C)C)c2ccccn2)cc1,/,.,.,/,.,/
O=C(c1ccco1)N1CCN(c2ccc(Cl)c(Cl)c2)CC1,.,.,.,.,.,33
O=C(O)C1CCN(C(=O)c2ccco2)CC1,.,.,.,.,.,.
COc1ccccc1NC(=O)/C(C#N)=C/c1cccn1C,.,.,.,.,.,.
CCOc1ccccc1NC(=O)CN1CCCCCC1,.,.,.,.,.,26.4
C=C(C)Cn1c2ccc(NC(=O)NCCc3cccs3)cc2c(=O)n1C,.,.,/,.,.,.
COc1ccc(/C=N/N=C2/SCC(=O)N2Cc2ccccc2)cc1,.,.,.,.,.,.
Cc1ccc(S(=O)(=O)NNc2nc3ccccc3nc2C(F)(F)F)cc1,.,.,.,50,.,.
CCN(CC)c1ccc(C(=S)N2CCN(c3ccccc3)CC2)cc1,.,32,.,.,.,.
COc1ccc(CN2C(=O)C(C)Nc3ncnc(N4CCOCC4)c32)cc1 (stereo not given),.,.,.,.,.,.
FC(F)(F)c1cccc(N2CCN(C(=S)NC3CCCCC3)CC2)c1,.,.,.,.,.,.
Cc1ccc(C(=O)NCCNC(=O)c2ccc(F)cc2)cn1,.,.,.,.,.,.
CCOC(=O)c1ccc(S(=O)(=O)Nc2ccccc2-c2nnn(CC)n2)cc1,.,.,.,.,.,47
O=C(CNC(=O)c1ccccc1F)NCCc1ccccc1F,.,.,.,.,.,28
CC[C@]12c3[nH]c4ccccc4c3CCN1C(=O)C(CC(=O)NCc1cccc(C(F)(F)F)c1)C[C@@H]2C(=O)N1CCN(C(=O)c2ccco2)CC1 (stereo not given in full),.,.,.,.,.,.
O=C(N/N=C/c1ccccc1[N+](=O)[O-])c1ccncc1,26,.,.,.,.,.
CCOC(=O)C1=C(Nc2ccccc2)CC(C)(O)C(C(=O)OCC)C1c1ccc(Cl)cc1 (stereo not given),.,44!,.,.,.,.
SMILES,M1 PAM,SKN-1 inh,ATG4B inhibitor,CHRM1 agonist,Myeloid diff 2,CHRM1 antagonist
CCOC(=O)C1CCCN(Cc2c(C(=O)N3CCOCC3)nc3ccccn23)C1 (stereo not given),.,.,.,23,.,.
CN(C)c1ccc(/C=C2/C[N+](C)(C)C/C(=C/c3ccc(N(C)C)cc3)C2=O)cc1,.,.,.,.,/,.
CCCCCCCCCCCCCCCC[n+]1ccc(/C=N/O)cc1,.,42.9,.,.,?,31.3
NS(=O)(=O)c1ccc(NC(=O)CN2CCc3ccccc3C2)cc1,.,.,.,.,.,.
O=C(C(c1ccccc1)N1CCOCC1)N1CCOCC1 (stereo not given),.,.,.,.,.,.
CC(=O)Nc1ccc2c(c1)C(=O)N(c1cccc3ccccc13)C2=O,.,.,.,.,.,.
COc1ccc(C(C(=O)OC(C)CN(C)C)c2ccccc2)cc1 (stereo not given),.,.,.,.,.,32
Cc1ccccc1-n1nc2c(c1NC(=O)C1CCCC1)CS(=O)(=O)C2,.,.,.,.,.,.
CC(C)Oc1ccc2ccccc2c1CNC[C@H]1O[C@@H](n2ccc(=O)[nH]c2=O)[C@H](O)[C@@H]1O,.,.,/,.,.,.
COc1cccc2c1cc1c(=O)n(CC(=O)NCCCN3CCN(C)CC3)nc(C)n12,.,.,.,.,.,.
C#CCOCCOCCOCCNc1nc(N2CCN(C(=O)CCCCCCCCCCNC(=O)[C@@H](CCSC)n3cc(CCO)nn3)CC2)nc(N2CCN(C(=O)CCCCCCCCCCNC(=O)[C@H](CCCN=C(N)N)n3cc(C[C@@H](C)CC)nn3)CC2)n1,.,.,46,.,.,.
CCCCn1c(CCC(=O)O)nc2c1c(=O)[nH]c(=O)n2CCC,.,.,.,.,.,.
Nc1nc(CN2CCCCCC2)nc(Nc2ccccc2)n1,.,.,.,.,.,.
CN(C)C(CNC(=O)c1cnc(Cl)c(Cl)c1)c1ccccc1 (stereo not given),.,.,.,.,.,.
Cc1nc(-c2ccc(F)cc2)c(CC(=O)N2CCN(S(=O)(=O)c3cccc([N+](=O)[O-])c3)CC2)s1,.,.,.,.,+,.
COc1ccc(CN2C(=O)CS/C2=N/N=C/c2ccccc2)cc1,.,53,.,.,.,.
CC(C)CC(=O)C(=O)O,.,.,.,.,.,.
COC(=O)c1ccc(CO/N=C(\NC(C)=O)c2nonc2NC(C)=O)cc1,.,.,.,17.0,.,.
C/C(=N/NC(=O)c1sc(NS(=O)(=O)c2ccccc2)nc1C)c1sc(N)nc1C,.,.,.,.,/,.
CSc1ccccc1NC(=O)c1ccc(N2CCCC2=O)cc1,.,.,.,.,.,.

# Compound activity from PubChem.
